# The entries come from a sample that favours the strongest signals as a whole.
# Columns and labels:
# Test in all cases: glycan array binding signal (z-score within array); higher = stronger binding
# Conditions in all cases: glycan notation: IUPAC condensed, linker removed
# [1] = test system: Fuc(a1-2)Gal(b1-4)GlcNAc(b1-2)Man(a1-3)[Fuc(a1-2)Gal(b1-4)GlcNAc(b1-2)Man(a1-6)]Man(b1-4)GlcNAc(b1-4)[Fuc(a1-6)]GlcNAc
# Summary of the method: (§1)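 From the Consortium for Functional Glycomics database, 3228 arrays were curated, keeping only those whose protein sequence was available. Binding is given as a within-array Z-score averaged across arrays sharing a protein sequence and across linkers. Negative Z-scores can be read as non-binding.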
# [2] = test system: Fuc(a1-2)Gal(b1-4)GlcNAc(b1-3)Gal(b1-4)GlcNAc(b1-2)Man(a1-3)[Fuc(a1-2)Gal(b1-4)GlcNAc(b1-3)Gal(b1-4)GlcNAc(b1-2)Man(a1-6)]Man(b1-4)GlcNAc(b1-4)GlcNAc
# Summary of the method: as §1
# [3] = test system: Fuc(a1-2)Gal(b1-4)GlcNAc(b1-3)[Fuc(a1-3)[Gal(b1-4)]GlcNAc(b1-6)]Gal(b1-4)Glc
# Summary of the method: as §1
# [4] = test system: Fuc(a1-2)Gal(b1-4)[Fuc(a1-3)]GlcNAc
# Summary of the method: as §1
# [5] = test system: Fuc(a1-2)Gal(b1-4)GlcNAc(b1-3)[Fuc(a1-2)Gal(b1-4)GlcNAc(b1-6)]GalNAc
# Summary of the method: as §1
# [6] = test system: Fuc(a1-2)Gal(b1-4)[Fuc(a1-3)]GlcNAc(b1-3)Gal(b1-4)[Fuc(a1-3)]GlcNAc(b1-3)Gal(b1-4)[Fuc(a1-3)]GlcNAc
# Summary of the method: as §1
# [7] = test system: Fuc(a1-2)Gal(b1-3)[Fuc(a1-4)]GlcNAc(b1-2)Man(a1-3)[Fuc(a1-2)Gal(b1-3)[Fuc(a1-4)]GlcNAc(b1-2)Man(a1-6)]Man(b1-4)GlcNAc(b1-4)[Fuc(a1-6)]GlcNAc(b1-4)[Fuc(a1-6)]GlcNAc
# Summary of the method: as §1
# [8] = test system: Fuc(a1-2)Gal(b1-4)GlcNAc
# Summary of the method: as §1
# [9] = test system: Fuc(a1-2)Gal(b1-3)[Fuc(a1-4)]GlcNAc
# Summary of the method: as §1
# [10] = test system: Fuc(a1-2)Gal(b1-4)GlcNAc(b1-2)[Fuc(a1-2)Gal(b1-4)GlcNAc(b1-4)]Man(a1-3)[Fuc(a1-2)Gal(b1-4)GlcNAc(b1-2)Man(a1-6)]Man(b1-4)GlcNAc(b1-4)GlcNAc
# Summary of the method: as §1
# [11] = test system: Fuc(a1-2)Gal(b1-4)GlcNAc(b1-3)Gal(b1-4)GlcNAc(b1-3)Gal(b1-4)GlcNAc
# Summary of the method: as §1
# [12] = test system: Fuc(a1-2)Gal(b1-4)GlcNAc(b1-3)Gal(b1-4)GlcNAc
# Summary of the method: as §1
# [13] = test system: Fuc(a1-2)Gal(b1-4)GlcNAc(b1-3)GalNAc
# Summary of the method: as §1
# [14] = test system: Fuc(a1-2)Gal(b1-4)[Fuc(a1-3)]GlcNAc(b1-3)Gal(b1-4)[Fuc(a1-3)]GlcNAc
# Summary of the method: as §1
# [15] = test system: Fuc(a1-2)Gal(b1-4)Glc6S
# Summary of the method: as §1
# [16] = test system: Fuc(a1-2)Gal(b1-4)[Fuc(a1-3)]GlcNAc(b1-2)Man(a1-3)[Fuc(a1-2)Gal(b1-4)[Fuc(a1-3)]GlcNAc(b1-2)Man(a1-6)]Man(b1-4)GlcNAc(b1-4)GlcNAc
# Summary of the method: as §1
# [17] = test system: Fuc(a1-2)Gal(b1-4)[Fuc(a1-3)]GlcNAc(b1-3)GalNAc
# Summary of the method: as §1
# [18] = test system: Fuc(a1-2)Gal(b1-4)GlcNAc(b1-6)GalNAc
# Summary of the method: as §1
# [19] = test system: Fuc(a1-2)Gal(b1-3)[Fuc(a1-4)]GlcNAc(b1-2)Man(a1-3)[Fuc(a1-2)Gal(b1-3)[Fuc(a1-4)]GlcNAc(b1-2)Man(a1-6)]Man(b1-4)GlcNAc(b1-4)GlcNAc
# Summary of the method: as §1
# [20] = test system: Fuc(a1-2)Gal(b1-4)GlcNAc6S
# Summary of the method: as §1
substance,measurement,setting,value
LcI (Legionella pneumophila),glycan array binding signal (z-score),[1],0.257
same,glycan array binding signal (z-score),[2],3.4
same,glycan array binding signal (z-score),[3],-0.92
same,glycan array binding signal (z-score),[4],-0.561
AgI/IIC123-GFP (Streptococcus mutans),glycan array binding signal (z-score),[1],-0.573
same,glycan array binding signal (z-score),[5],-0.365
same,glycan array binding signal (z-score),[3],0.17
same,glycan array binding signal (z-score),[6],-0.094
Epa22,glycan array binding signal (z-score),[7],0.488
same,glycan array binding signal (z-score),[8],0.238
Actinohivin (Actinomycete K97),glycan array binding signal (z-score),[7],0.06
AgI/II Vhelical-GFP (Streptococcus mutans),glycan array binding signal (z-score),[9],-0.149
same,glycan array binding signal (z-score),[10],-0.246
"BambL (Burhholderia ambifaria), Q0B4G1",glycan array binding signal (z-score),[11],3.79
same,glycan array binding signal (z-score),[12],3.14
same,glycan array binding signal (z-score),[13],-0.033
same,glycan array binding signal (z-score),[8],3.81
same,glycan array binding signal (z-score),[14],3.28
"SiiE (Salmonella typhimurium), A0A0H3NVH0",glycan array binding signal (z-score),[15],3.24
same,glycan array binding signal (z-score),[13],-0.206
same,glycan array binding signal (z-score),[16],2.43
same,glycan array binding signal (z-score),[17],1.53
"Wza (Escherichia coli), P0A930",glycan array binding signal (z-score),[10],0.441
same,glycan array binding signal (z-score),[18],0.01
"SpGH101 (Streptococcus pneumoniae), Q8DR60",glycan array binding signal (z-score),[19],0.018
same,glycan array binding signal (z-score),[20],-0.166
same,glycan array binding signal (z-score),[17],0.136
same,glycan array binding signal (z-score),[4],-0.183
"GspB (Streptococcus gordonii), Q939N5",glycan array binding signal (z-score),[11],0
